# Article PMC7862700, “An all-to-all approach to the identification of sequence-specific readers for epigenetic DNA modifications on cytosine”
# Experiments:
# Experiment in all cases: DAPPL (digital affinity profiling via proximity ligation, sequencing); 10 mM Tris-HCl pH 7.5, 50 mM NaCl, 1 mM DTT, 4% glycerol, room temperature, 30 min; GST-TFs on glutathione beads, 16-mer random dsDNA library, 0.1% formaldehyde crosslink after washing; high values mean tight binding
# FEV = molecular target: T1, FEV (Homo sapiens, UniProt Q99581 1-238); conditions: protein: recombinant; tags: N-terminal GST; dsDNA, one strand shown
# T1 sequence: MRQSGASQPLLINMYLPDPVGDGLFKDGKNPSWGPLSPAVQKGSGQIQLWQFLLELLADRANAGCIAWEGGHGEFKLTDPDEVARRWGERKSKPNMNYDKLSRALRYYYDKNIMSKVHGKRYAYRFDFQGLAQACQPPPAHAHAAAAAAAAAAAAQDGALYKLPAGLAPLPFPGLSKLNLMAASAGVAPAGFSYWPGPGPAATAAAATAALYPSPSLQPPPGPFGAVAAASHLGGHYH
# Summary of the method: (§1)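 Sequencing on an Illumina NextSeq500 followed washing, crosslinking with 0.1% formaldehyde, proximity ligation (BsaI/T4 ligase, 1 h, 37 °C) and PCR amplification of pools that had been incubated for 30 min at room temperature with 200 nmole of a random double-stranded 16-mer DNA library in Tris/NaCl/DTT/glycerol buffer. Each pool held DNA-barcoded human transcription factors, expressed in yeast as GST fusions and captured on glutathione beads, plus a tag-only sample. Binding signal is a hexamer's read frequency for a factor divided by its frequency in the tag-only sample.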
# ETV5 = ETV5 (Homo sapiens, UniProt P41161 1-510); conditions: protein: recombinant; tags: N-terminal GST; dsDNA, one strand shown
# Chain of ETV5 (P41161 whole entry): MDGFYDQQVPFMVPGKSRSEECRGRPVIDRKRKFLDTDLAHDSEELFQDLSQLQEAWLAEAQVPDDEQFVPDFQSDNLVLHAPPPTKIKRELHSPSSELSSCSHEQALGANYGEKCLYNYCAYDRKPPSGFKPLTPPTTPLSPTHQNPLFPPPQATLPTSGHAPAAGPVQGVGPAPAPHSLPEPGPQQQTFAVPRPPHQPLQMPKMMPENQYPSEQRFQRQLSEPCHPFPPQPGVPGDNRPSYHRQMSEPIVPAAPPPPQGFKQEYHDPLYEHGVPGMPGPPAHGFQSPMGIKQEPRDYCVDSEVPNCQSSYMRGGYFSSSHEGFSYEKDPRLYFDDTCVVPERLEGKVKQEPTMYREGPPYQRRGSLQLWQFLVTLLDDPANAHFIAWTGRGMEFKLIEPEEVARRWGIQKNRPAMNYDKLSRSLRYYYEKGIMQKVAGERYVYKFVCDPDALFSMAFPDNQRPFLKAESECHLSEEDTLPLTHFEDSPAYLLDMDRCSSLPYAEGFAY
# Summary of the method: as §1
# HSF1 = HSF1 (Homo sapiens, UniProt Q00613 1-529); conditions: protein: recombinant; tags: N-terminal GST; chain copies: 3; dsDNA, one strand shown
# Chain of HSF1 (Q00613 whole entry): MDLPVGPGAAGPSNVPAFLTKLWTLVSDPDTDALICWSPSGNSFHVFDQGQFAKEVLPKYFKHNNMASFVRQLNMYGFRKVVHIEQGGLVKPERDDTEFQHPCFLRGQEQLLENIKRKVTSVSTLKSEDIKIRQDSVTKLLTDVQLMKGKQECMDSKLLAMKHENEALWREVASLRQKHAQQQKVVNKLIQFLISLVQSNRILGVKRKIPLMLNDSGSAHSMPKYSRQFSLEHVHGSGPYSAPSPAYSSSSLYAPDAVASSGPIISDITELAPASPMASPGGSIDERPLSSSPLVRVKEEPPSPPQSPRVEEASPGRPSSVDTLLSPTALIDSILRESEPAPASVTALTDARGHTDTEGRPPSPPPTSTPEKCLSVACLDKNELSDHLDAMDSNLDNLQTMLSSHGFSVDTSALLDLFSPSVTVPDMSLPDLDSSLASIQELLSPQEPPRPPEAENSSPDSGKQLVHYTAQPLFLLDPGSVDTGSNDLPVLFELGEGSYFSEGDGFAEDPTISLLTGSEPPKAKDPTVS
# Summary of the method: as §1
# SPIC = molecular target: T2, SPIC (Homo sapiens, UniProt Q8N5J4 1-248); conditions: protein: recombinant; tags: N-terminal GST; dsDNA, one strand shown
# T2 sequence: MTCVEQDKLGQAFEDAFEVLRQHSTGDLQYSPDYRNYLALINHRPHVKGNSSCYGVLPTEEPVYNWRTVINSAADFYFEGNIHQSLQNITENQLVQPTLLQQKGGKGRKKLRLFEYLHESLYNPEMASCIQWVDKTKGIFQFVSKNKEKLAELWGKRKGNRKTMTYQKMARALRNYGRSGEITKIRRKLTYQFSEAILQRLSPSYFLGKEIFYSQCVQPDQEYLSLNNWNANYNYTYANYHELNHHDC
# Summary of the method: as §1
# ELF4 = ELF4 (Homo sapiens, UniProt Q99607 1-663); conditions: protein: recombinant; tags: N-terminal GST; dsDNA, one strand shown
# Chain of ELF4 (Q99607 whole entry): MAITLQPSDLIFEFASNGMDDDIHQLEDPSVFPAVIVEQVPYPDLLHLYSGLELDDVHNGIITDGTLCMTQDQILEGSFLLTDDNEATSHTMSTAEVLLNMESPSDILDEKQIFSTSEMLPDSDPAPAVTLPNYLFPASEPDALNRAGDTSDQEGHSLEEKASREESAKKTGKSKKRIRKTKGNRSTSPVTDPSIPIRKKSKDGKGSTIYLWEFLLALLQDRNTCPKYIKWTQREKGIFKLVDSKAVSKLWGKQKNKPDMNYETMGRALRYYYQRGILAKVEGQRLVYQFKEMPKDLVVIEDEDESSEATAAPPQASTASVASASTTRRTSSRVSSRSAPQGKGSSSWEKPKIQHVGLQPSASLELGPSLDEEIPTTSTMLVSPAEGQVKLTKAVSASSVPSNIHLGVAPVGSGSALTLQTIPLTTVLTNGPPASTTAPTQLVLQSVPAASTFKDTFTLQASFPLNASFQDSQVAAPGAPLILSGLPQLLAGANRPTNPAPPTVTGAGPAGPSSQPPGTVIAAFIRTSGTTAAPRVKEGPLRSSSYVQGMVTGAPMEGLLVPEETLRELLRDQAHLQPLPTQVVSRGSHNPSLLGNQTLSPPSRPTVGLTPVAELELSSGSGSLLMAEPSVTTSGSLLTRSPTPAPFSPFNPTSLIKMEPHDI
# Summary of the method: as §1
# ELK4 = molecular target: T3, ELK4 (Homo sapiens, UniProt P28324-2 1-405); conditions: protein: recombinant; tags: N-terminal GST; dsDNA, one strand shown
# T3 sequence: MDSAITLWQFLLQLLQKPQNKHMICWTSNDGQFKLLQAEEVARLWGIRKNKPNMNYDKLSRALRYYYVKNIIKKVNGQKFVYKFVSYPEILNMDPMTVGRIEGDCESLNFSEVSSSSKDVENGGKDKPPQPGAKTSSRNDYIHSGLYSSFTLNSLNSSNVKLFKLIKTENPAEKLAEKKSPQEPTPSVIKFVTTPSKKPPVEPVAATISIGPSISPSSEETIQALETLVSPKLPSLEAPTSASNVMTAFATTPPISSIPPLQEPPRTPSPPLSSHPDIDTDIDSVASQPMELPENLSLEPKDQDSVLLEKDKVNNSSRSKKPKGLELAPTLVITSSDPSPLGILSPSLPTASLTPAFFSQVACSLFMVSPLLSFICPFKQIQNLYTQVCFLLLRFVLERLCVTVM
# Summary of the method: as §1
# ETV2 = molecular target: T4, ETV2 (Homo sapiens, UniProt O00321 1-342); conditions: protein: recombinant; tags: N-terminal GST; dsDNA, one strand shown
# T4 sequence: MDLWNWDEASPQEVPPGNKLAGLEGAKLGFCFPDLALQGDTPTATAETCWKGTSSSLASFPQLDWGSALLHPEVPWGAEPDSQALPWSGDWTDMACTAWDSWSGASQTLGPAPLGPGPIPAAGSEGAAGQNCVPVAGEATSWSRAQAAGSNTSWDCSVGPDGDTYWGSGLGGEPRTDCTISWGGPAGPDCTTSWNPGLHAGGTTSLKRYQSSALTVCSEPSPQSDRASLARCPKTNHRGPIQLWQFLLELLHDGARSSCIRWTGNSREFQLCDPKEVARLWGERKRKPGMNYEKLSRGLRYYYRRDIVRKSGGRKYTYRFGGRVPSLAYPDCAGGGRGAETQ
# Summary of the method: as §1
# ELF3 = molecular target: T5, ELF3 (Homo sapiens, UniProt P78545 1-371); conditions: protein: recombinant; tags: N-terminal GST; dsDNA, one strand shown
# T5 sequence: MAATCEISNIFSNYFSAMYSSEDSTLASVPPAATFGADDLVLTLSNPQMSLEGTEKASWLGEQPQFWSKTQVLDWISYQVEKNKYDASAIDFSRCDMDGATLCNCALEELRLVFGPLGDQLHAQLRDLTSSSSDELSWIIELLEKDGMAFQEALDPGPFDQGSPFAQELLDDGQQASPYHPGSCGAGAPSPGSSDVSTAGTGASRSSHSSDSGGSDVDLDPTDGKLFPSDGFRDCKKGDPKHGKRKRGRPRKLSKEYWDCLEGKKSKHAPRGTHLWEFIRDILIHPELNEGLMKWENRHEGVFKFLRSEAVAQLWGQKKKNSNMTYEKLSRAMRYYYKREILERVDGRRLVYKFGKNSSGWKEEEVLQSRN
# Summary of the method: as §1
# CRX = CRX (Homo sapiens, UniProt O43186 1-299); conditions: protein: recombinant; tags: N-terminal GST; dsDNA, one strand shown
# Chain of CRX (O43186 whole entry): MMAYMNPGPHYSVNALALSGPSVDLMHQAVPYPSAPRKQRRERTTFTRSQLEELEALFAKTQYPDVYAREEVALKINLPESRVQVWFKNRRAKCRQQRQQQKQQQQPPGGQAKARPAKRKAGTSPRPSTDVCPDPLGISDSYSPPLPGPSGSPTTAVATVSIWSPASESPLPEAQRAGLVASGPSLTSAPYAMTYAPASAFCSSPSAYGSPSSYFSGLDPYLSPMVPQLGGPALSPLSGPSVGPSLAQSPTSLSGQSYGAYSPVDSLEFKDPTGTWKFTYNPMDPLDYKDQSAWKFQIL
# Summary of the method: as §1
# ETV1 = ETV1 (Homo sapiens, UniProt P50549 1-477); conditions: protein: recombinant; tags: N-terminal GST; dsDNA, one strand shown
# Chain of ETV1 (P50549 whole entry): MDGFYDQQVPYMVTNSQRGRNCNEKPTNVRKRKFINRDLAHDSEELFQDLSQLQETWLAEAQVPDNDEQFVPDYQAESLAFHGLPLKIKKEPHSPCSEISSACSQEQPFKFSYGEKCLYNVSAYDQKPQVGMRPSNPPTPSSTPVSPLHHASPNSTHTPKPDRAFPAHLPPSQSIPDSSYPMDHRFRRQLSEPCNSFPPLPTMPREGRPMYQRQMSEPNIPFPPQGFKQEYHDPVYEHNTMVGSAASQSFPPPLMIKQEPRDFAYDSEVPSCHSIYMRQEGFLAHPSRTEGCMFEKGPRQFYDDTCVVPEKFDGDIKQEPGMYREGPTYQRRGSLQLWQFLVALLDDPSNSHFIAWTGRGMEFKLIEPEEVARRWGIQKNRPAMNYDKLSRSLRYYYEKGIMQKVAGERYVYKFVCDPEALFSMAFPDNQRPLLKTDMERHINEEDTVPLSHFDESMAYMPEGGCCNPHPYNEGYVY
# Summary of the method: as §1
# ERF = molecular target: T6, ERF (Homo sapiens, UniProt P50548 1-548); conditions: protein: recombinant; tags: N-terminal GST; dsDNA, one strand shown
# T6 sequence: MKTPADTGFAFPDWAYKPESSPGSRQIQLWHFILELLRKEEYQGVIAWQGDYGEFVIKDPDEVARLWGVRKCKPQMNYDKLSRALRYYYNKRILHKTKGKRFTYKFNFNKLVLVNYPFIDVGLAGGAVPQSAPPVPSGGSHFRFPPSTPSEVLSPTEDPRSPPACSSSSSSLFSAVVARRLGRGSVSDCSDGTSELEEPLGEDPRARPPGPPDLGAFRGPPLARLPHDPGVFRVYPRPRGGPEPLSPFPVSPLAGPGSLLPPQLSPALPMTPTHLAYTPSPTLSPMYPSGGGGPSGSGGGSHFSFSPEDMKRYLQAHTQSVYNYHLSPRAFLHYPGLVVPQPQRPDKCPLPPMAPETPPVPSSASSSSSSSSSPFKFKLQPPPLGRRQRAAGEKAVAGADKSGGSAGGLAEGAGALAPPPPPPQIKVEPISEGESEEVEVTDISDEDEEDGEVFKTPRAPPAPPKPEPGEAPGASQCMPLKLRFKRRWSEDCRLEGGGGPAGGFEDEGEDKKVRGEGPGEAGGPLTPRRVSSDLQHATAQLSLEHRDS
# Summary of the method: as §1
# ETV3L = molecular target: T7, ETV3L (Homo sapiens, UniProt Q6ZN32 1-361); conditions: protein: recombinant; tags: N-terminal GST; dsDNA, one strand shown
# T7 sequence: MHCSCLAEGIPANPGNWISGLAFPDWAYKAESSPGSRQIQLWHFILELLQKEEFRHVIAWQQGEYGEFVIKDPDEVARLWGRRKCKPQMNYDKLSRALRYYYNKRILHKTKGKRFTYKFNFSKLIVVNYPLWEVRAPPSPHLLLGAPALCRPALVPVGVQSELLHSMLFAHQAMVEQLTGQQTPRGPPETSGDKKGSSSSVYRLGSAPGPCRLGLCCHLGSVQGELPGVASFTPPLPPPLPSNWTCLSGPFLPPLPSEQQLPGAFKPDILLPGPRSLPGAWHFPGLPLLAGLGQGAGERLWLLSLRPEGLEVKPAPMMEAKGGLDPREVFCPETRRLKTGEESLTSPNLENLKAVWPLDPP
# Summary of the method: as §1
# ETS2 = molecular target: T8, ETS2 (Homo sapiens, UniProt P15036 1-469); conditions: protein: recombinant; tags: N-terminal GST; dsDNA, one strand shown
# T8 sequence: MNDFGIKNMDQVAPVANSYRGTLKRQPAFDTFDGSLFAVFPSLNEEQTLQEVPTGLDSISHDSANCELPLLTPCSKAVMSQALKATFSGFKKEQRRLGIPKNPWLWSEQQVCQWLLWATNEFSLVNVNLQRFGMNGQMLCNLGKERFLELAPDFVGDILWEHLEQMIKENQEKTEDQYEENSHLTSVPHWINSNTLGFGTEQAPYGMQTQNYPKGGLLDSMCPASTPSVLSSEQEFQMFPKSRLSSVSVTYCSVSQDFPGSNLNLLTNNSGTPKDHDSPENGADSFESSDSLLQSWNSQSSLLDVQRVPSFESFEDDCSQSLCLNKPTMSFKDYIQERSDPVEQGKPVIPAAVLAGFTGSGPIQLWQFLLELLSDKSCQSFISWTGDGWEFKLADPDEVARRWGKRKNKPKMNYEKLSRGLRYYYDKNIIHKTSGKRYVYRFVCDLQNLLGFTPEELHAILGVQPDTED
# Summary of the method: as §1
# SPDEF = molecular target: T9, SPDEF (Homo sapiens, UniProt O95238 1-335); conditions: protein: recombinant; tags: N-terminal GST; dsDNA, one strand shown
# T9 sequence: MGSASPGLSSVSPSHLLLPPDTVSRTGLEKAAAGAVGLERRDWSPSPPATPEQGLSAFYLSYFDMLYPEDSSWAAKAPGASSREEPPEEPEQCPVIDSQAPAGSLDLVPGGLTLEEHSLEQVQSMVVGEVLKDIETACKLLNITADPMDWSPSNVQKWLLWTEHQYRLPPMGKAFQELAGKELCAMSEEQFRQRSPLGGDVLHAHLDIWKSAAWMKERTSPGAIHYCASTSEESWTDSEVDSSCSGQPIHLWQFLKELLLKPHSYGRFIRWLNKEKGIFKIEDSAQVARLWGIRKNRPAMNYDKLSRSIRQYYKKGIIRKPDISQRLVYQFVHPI
# Summary of the method: as §1
# ETV7 = molecular target: T10, ETV7 (Homo sapiens, UniProt Q9Y603 1-341); conditions: protein: recombinant; tags: N-terminal GST; dsDNA, one strand shown
# T10 sequence: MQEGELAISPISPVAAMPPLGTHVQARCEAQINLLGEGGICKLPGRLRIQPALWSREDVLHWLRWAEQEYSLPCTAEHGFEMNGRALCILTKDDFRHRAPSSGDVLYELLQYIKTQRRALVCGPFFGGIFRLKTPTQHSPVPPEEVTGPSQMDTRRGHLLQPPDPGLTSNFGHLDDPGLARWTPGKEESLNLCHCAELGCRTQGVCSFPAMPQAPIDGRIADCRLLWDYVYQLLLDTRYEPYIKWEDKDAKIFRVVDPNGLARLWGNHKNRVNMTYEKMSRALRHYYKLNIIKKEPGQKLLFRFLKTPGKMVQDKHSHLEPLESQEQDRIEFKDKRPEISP
# Summary of the method: as §1
# ELF5 = molecular target: T11, ELF5 (Homo sapiens, UniProt Q9UKW6-2 1-255); conditions: protein: recombinant; tags: N-terminal GST; dsDNA, one strand shown
# T11 sequence: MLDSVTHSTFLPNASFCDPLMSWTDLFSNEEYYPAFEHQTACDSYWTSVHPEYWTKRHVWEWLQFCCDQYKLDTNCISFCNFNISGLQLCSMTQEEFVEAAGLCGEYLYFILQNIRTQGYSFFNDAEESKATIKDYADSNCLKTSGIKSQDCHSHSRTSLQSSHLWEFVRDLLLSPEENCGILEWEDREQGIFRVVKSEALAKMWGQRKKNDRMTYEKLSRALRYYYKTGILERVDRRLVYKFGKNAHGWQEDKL
# Summary of the method: as §1
# ETV3 = molecular target: T12, ETV3 (Homo sapiens, UniProt P41162-2 1-143); conditions: protein: recombinant; tags: N-terminal GST; dsDNA, one strand shown
# T12 sequence: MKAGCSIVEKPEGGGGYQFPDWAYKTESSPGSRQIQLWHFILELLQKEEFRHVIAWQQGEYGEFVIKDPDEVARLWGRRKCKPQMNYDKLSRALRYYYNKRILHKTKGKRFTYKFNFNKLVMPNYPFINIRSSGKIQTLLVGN
# Summary of the method: as §1
# ETV6 = ETV6 (Homo sapiens, UniProt P41212 1-452); conditions: protein: recombinant; tags: N-terminal GST; dsDNA, one strand shown
# Chain of ETV6 (P41212 whole entry): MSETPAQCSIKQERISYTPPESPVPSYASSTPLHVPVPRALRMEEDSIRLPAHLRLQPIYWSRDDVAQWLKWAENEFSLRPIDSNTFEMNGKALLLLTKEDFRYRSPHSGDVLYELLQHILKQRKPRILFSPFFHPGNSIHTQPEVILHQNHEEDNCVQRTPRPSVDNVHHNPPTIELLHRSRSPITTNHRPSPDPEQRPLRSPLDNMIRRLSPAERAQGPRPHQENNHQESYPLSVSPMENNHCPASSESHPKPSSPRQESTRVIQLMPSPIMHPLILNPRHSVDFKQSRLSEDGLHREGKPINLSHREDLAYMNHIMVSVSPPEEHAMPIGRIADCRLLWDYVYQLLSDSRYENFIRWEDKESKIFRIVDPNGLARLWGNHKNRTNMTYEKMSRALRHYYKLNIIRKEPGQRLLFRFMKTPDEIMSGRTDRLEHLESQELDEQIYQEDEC
# Summary of the method: as §1
sequence,measurement,setting,value
ATACTC,binding signal,FEV,"1.27 fold enrichment (6-mer frequency, TF over GST control)"
same,binding signal,ETV5,"1.22 fold enrichment (6-mer frequency, TF over GST control)"
same,binding signal,HSF1,"1.41 fold enrichment (6-mer frequency, TF over GST control)"
same,binding signal,SPIC,"1.42 fold enrichment (6-mer frequency, TF over GST control)"
same,binding signal,ELF4,"1.25 fold enrichment (6-mer frequency, TF over GST control)"
same,binding signal,ELK4,"1.23 fold enrichment (6-mer frequency, TF over GST control)"
same,binding signal,ETV2,"1.3 fold enrichment (6-mer frequency, TF over GST control)"
same,binding signal,ELF3,"1.23 fold enrichment (6-mer frequency, TF over GST control)"
same,binding signal,CRX,"1.37 fold enrichment (6-mer frequency, TF over GST control)"
same,binding signal,ETV1,"1.28 fold enrichment (6-mer frequency, TF over GST control)"
same,binding signal,ERF,"1.36 fold enrichment (6-mer frequency, TF over GST control)"
same,binding signal,ETV3L,"1.22 fold enrichment (6-mer frequency, TF over GST control)"
same,binding signal,ETS2,"1.26 fold enrichment (6-mer frequency, TF over GST control)"
same,binding signal,SPDEF,"1.32 fold enrichment (6-mer frequency, TF over GST control)"
same,binding signal,ETV7,"1.23 fold enrichment (6-mer frequency, TF over GST control)"
same,binding signal,ELF5,"1.25 fold enrichment (6-mer frequency, TF over GST control)"
same,binding signal,ETV3,"1.33 fold enrichment (6-mer frequency, TF over GST control)"
same,binding signal,ETV6,"1.33 fold enrichment (6-mer frequency, TF over GST control)"
